Experimental findings from PMC7862700, “An all-to-all approach to the identification of sequence-specific readers for epigenetic DNA modifications on cytosine” are described below.

Experiment in all cases: DAPPL (digital affinity profiling via proximity ligation, sequencing); 10 mM Tris-HCl pH 7.5, 50 mM NaCl, 1 mM DTT, 4% glycerol, room temperature, 30 min; GST-TFs on glutathione beads, 16-mer random dsDNA library, 0.1% formaldehyde crosslink after washing; high values mean tight binding
One assay has as its target T1, FEV (Homo sapiens, UniProt Q99581 1-238).
T1 sequence: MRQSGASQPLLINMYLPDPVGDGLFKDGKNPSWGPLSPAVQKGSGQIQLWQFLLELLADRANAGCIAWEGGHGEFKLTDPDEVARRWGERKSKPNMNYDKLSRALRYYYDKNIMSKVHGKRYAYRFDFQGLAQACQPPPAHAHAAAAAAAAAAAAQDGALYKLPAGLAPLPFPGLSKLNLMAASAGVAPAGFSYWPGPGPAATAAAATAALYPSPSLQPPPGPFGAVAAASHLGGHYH
Conditions: protein: recombinant; tags: N-terminal GST; dsDNA, one strand shown. A digest of the protocol:
(§1)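 After expression in yeast as GST fusions, human transcription factors were bound to glutathione beads, DNA-barcoded and mixed with a tag-only sample. The pools were incubated with 200 nmole of a 16-mer random double-stranded DNA library in Tris/NaCl/DTT/glycerol buffer (30 min, room temperature), washed and crosslinked with 0.1% formaldehyde. Proximity ligation with BsaI/T4 ligase ran for 1 h at 37 °C, before PCR amplification and sequencing on an Illumina NextSeq500. Binding signal is a hexamer's read frequency for a factor divided by its frequency for the tag-only sample.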

In a further assay the target is ETV5 (Homo sapiens, UniProt P41161 1-510). Conditions: protein: recombinant; tags: N-terminal GST; dsDNA, one strand shown. In short, it runs like this: as §1
Sequence of ETV5 (P41161 whole entry): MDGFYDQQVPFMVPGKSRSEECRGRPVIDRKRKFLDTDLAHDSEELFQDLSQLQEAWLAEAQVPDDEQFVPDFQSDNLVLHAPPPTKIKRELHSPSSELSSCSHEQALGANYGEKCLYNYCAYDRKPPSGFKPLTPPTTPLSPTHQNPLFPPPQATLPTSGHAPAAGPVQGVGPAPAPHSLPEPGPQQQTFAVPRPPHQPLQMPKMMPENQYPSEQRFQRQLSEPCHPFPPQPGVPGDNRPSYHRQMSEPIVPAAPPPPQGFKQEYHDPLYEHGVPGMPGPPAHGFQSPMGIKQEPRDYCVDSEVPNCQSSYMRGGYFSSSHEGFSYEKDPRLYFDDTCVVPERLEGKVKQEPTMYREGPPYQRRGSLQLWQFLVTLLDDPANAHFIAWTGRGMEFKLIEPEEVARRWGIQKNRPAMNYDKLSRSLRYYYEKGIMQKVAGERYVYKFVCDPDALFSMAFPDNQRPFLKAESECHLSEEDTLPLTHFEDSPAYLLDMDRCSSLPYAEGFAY
The target in another assay is HSF1 (Homo sapiens, UniProt Q00613 1-529). Particulars: protein: recombinant; tags: N-terminal GST; chain copies: 3; dsDNA, one strand shown. In short, it runs like this:
as §1

The next assay deals with T2, SPIC (Homo sapiens, UniProt Q8N5J4 1-248).
T2 sequence: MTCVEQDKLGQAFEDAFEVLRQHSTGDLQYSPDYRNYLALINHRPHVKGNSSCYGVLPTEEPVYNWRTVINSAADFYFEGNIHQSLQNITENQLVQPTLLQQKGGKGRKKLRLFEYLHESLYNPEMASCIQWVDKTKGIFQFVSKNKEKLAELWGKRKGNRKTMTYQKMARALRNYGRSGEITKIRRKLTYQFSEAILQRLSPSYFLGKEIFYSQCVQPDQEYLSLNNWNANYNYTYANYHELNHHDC
Particulars: protein: recombinant; tags: N-terminal GST; dsDNA, one strand shown. A digest of the protocol:
as §1

In another assay the target is ELF4 (Homo sapiens, UniProt Q99607 1-663). Particulars: protein: recombinant; tags: N-terminal GST; dsDNA, one strand shown. A digest of the protocol:
as §1

In the next assay the target is T3, ELK4 (Homo sapiens, UniProt P28324-2 1-405).
T3 sequence: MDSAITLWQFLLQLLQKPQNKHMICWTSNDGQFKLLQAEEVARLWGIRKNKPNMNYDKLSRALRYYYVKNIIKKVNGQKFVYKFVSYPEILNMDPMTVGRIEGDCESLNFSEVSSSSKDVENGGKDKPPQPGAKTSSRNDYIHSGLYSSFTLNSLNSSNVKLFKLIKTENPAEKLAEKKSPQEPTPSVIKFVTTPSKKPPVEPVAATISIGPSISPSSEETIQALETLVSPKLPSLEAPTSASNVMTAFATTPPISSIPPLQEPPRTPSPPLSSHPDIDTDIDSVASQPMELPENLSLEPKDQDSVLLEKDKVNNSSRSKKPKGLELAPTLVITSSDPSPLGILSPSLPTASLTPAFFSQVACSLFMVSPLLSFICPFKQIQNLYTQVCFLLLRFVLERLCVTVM
Particulars: protein: recombinant; tags: N-terminal GST; dsDNA, one strand shown. In short, it runs like this:
as §1

In another assay the target is T4, ETV2 (Homo sapiens, UniProt O00321 1-342).
T4 sequence: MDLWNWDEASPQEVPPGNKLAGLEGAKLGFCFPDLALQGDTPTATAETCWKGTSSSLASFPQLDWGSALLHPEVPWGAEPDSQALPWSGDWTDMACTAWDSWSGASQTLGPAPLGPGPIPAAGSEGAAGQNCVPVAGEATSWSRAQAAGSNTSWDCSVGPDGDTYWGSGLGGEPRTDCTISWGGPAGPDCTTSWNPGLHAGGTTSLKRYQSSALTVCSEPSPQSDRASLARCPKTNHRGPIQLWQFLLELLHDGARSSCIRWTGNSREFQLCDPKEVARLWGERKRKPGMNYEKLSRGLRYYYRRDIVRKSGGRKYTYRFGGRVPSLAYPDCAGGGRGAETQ
Conditions: protein: recombinant; tags: N-terminal GST; dsDNA, one strand shown. A digest of the protocol: as §1

The target in another assay is T5, ELF3 (Homo sapiens, UniProt P78545 1-371).
T5 sequence: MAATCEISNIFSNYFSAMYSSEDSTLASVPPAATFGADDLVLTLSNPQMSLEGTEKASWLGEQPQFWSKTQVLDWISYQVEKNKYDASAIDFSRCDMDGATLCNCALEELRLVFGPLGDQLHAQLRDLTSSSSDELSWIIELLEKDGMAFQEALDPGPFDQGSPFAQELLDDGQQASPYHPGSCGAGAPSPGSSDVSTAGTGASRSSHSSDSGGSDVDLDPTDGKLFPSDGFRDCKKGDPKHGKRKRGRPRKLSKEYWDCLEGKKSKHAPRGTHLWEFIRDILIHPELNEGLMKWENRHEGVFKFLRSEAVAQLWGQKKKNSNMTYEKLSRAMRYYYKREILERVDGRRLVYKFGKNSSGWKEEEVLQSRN
Conditions: protein: recombinant; tags: N-terminal GST; dsDNA, one strand shown. A digest of the protocol:
as §1

In the next assay the target is CRX (Homo sapiens, UniProt O43186 1-299). Particulars: protein: recombinant; tags: N-terminal GST; dsDNA, one strand shown. In short, it runs like this:
as §1

A further assay has as its target ETV1 (Homo sapiens, UniProt P50549 1-477). Particulars: protein: recombinant; tags: N-terminal GST; dsDNA, one strand shown. In short, it runs like this:
as §1

The next assay addresses T6, ERF (Homo sapiens, UniProt P50548 1-548).
T6 sequence: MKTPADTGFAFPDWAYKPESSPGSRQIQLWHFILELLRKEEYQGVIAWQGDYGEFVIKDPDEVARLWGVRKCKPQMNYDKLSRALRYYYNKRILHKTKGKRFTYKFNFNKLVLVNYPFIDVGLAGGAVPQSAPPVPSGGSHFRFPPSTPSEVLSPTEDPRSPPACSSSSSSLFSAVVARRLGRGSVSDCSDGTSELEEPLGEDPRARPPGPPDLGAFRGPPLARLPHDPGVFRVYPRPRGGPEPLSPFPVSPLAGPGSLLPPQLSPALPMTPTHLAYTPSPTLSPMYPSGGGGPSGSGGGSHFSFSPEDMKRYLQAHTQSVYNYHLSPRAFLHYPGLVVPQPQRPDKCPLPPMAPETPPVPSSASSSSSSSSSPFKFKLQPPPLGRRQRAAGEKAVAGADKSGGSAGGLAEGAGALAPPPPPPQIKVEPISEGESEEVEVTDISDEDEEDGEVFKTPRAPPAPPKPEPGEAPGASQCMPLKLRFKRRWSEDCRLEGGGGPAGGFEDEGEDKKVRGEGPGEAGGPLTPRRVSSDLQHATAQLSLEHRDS
Conditions: protein: recombinant; tags: N-terminal GST; dsDNA, one strand shown. In short, it runs like this:
as §1

The target of the next assay is T7, ETV3L (Homo sapiens, UniProt Q6ZN32 1-361).
T7 sequence: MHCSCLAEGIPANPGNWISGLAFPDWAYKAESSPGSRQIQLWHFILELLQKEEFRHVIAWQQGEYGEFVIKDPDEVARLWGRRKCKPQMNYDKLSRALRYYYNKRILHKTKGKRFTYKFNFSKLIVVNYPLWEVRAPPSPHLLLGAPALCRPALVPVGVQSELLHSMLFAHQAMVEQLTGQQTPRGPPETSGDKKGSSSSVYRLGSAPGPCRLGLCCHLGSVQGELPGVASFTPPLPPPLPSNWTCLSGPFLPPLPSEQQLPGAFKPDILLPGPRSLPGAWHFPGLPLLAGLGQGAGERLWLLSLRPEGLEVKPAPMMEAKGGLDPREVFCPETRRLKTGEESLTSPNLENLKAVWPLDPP
Conditions: protein: recombinant; tags: N-terminal GST; dsDNA, one strand shown. In short, it runs like this: as §1

The target of the next assay is T8, ETS2 (Homo sapiens, UniProt P15036 1-469).
T8 sequence: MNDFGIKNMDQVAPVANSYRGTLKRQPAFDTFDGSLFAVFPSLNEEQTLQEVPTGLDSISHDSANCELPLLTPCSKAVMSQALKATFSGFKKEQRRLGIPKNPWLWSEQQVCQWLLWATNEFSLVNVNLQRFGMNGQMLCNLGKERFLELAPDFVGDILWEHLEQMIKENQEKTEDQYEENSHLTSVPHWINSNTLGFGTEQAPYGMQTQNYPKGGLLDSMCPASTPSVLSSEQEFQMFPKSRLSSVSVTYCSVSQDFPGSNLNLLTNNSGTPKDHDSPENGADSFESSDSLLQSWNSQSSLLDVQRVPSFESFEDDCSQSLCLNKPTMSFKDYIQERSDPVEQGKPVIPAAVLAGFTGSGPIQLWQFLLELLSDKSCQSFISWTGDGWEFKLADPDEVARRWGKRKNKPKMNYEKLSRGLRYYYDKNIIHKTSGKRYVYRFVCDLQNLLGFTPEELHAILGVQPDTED
Conditions: protein: recombinant; tags: N-terminal GST; dsDNA, one strand shown. In short, it runs like this: as §1

In another assay the target is T9, SPDEF (Homo sapiens, UniProt O95238 1-335).
T9 sequence: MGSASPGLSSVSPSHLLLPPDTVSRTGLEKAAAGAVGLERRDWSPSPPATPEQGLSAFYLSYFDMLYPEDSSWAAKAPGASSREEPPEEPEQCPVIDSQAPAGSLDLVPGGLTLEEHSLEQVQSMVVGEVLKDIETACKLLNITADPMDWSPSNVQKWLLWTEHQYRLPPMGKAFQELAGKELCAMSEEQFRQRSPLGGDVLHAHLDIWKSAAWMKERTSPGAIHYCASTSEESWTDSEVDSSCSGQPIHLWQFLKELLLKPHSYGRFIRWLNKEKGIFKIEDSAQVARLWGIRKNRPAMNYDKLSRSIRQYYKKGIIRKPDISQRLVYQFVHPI
Particulars: protein: recombinant; tags: N-terminal GST; dsDNA, one strand shown. In short, it runs like this: as §1

The next assay has as its target T10, ETV7 (Homo sapiens, UniProt Q9Y603 1-341).
T10 sequence: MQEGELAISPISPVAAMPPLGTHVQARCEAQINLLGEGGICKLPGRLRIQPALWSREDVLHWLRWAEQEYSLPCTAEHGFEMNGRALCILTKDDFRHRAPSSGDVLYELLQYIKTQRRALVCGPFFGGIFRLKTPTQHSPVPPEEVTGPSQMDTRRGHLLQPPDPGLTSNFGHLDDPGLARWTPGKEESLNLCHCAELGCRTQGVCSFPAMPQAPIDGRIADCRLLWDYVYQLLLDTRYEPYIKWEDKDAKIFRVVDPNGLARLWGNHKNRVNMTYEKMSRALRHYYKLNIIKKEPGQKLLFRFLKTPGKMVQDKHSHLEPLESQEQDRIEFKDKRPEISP
Particulars: protein: recombinant; tags: N-terminal GST; dsDNA, one strand shown. In short, it runs like this: as §1

For the next assay, the target named is T11, ELF5 (Homo sapiens, UniProt Q9UKW6-2 1-255).
T11 sequence: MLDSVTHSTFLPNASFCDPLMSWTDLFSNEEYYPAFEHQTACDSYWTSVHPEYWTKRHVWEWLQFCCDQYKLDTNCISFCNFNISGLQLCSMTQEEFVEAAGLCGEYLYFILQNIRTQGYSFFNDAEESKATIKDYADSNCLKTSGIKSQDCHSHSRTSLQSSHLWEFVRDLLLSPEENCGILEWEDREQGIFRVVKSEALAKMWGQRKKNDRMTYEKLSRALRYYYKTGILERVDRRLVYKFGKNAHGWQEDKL
Conditions: protein: recombinant; tags: N-terminal GST; dsDNA, one strand shown. A digest of the protocol: as §1

A further assay has as its target T12, ETV3 (Homo sapiens, UniProt P41162-2 1-143).
T12 sequence: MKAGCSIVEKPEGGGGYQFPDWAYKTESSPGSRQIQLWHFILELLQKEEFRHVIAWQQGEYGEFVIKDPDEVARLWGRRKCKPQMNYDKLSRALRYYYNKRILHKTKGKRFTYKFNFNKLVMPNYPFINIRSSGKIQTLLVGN
Conditions: protein: recombinant; tags: N-terminal GST; dsDNA, one strand shown. A digest of the protocol: as §1

A further assay concerns the target ETV6 (Homo sapiens, UniProt P41212 1-452). Conditions: protein: recombinant; tags: N-terminal GST; dsDNA, one strand shown. A digest of the protocol: as §1

Sequence of ETV6 (P41212 whole entry): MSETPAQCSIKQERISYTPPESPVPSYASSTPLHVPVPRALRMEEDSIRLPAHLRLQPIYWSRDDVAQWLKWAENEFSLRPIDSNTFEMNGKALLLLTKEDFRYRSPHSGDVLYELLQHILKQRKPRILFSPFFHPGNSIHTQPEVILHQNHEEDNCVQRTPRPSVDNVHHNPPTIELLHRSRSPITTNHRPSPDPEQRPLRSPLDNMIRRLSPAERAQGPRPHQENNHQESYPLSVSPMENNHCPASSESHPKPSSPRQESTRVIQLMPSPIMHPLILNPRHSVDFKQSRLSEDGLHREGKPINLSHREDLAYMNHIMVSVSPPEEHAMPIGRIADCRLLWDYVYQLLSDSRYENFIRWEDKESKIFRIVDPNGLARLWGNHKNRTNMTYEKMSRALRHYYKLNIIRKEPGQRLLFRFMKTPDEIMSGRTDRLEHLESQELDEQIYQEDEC
Sequence of ELF4 (Q99607 whole entry): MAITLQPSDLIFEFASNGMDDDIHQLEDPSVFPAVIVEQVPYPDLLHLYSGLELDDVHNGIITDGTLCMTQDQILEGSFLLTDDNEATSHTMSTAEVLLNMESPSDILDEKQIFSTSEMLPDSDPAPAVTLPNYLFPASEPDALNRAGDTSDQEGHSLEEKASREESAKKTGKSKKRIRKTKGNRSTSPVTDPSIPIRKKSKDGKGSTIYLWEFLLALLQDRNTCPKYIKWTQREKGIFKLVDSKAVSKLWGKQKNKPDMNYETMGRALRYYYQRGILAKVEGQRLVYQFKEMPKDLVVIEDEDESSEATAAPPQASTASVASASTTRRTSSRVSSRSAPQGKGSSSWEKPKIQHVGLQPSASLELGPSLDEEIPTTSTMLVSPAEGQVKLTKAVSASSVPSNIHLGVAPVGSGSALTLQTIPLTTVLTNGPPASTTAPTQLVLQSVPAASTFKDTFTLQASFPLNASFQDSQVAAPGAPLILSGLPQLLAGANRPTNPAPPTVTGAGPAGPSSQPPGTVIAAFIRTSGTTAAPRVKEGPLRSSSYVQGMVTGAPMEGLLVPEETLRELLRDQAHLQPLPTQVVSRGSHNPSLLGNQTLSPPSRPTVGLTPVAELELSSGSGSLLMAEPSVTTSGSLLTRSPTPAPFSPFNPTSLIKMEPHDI
Sequence of HSF1 (Q00613 whole entry): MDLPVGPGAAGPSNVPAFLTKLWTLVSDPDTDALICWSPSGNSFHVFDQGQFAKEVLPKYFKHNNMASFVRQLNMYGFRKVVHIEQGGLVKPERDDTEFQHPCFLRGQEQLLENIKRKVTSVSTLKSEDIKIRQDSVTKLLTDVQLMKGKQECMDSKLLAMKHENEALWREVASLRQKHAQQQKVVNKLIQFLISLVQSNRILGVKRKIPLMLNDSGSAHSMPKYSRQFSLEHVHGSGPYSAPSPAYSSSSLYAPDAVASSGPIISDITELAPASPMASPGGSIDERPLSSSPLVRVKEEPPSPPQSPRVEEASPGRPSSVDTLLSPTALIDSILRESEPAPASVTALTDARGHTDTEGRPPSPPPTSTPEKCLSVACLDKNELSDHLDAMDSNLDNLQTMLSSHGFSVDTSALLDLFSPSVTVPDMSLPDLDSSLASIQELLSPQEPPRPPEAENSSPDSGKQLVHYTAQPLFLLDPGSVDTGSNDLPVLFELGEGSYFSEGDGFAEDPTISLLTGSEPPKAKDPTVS
Sequence of CRX (O43186 whole entry): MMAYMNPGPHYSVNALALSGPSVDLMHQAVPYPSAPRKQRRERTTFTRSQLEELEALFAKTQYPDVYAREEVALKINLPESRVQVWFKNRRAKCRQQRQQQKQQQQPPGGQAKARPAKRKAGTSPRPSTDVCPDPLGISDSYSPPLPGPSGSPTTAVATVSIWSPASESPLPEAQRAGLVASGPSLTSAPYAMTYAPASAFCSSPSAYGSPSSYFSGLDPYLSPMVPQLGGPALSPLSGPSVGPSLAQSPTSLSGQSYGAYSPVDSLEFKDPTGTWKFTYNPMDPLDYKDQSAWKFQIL
Sequence of ETV1 (P50549 whole entry): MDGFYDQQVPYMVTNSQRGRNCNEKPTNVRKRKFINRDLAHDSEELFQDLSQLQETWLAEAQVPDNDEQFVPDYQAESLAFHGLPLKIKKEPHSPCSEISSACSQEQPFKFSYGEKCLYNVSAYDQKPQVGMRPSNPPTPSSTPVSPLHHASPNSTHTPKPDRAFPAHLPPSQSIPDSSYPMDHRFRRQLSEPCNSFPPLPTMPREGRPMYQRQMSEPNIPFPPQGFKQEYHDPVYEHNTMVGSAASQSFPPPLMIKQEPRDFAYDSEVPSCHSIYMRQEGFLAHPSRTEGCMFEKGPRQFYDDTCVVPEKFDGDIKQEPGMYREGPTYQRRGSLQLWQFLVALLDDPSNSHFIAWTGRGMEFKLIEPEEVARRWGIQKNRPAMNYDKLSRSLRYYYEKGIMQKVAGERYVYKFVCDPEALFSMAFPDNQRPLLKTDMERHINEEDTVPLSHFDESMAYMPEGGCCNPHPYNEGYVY

Take AACCAA: the binding signal in the assay with FEV is 1.19 fold enrichment (6-mer frequency, TF over GST control); in the assay with ETV5, 1.21 fold enrichment (6-mer frequency, TF over GST control); in the assay with HSF1, 1.08 fold enrichment (6-mer frequency, TF over GST control); in the assay with SPIC, 1.1 fold enrichment (6-mer frequency, TF over GST control); with ELF4, 1.33 fold enrichment (6-mer frequency, TF over GST control); with ELK4 it was 1.05 fold enrichment (6-mer frequency, TF over GST control). Besides, the binding signal with ETV2 is 1.21 fold enrichment (6-mer frequency, TF over GST control); with ELF3, 1.32 fold enrichment (6-mer frequency, TF over GST control); with CRX it was 1.09 fold enrichment (6-mer frequency, TF over GST control); in the assay with ETV1, 1.2 fold enrichment (6-mer frequency, TF over GST control); in the assay with ERF, 1.25 fold enrichment (6-mer frequency, TF over GST control); in the assay with ETV3L it was 1.15 fold enrichment (6-mer frequency, TF over GST control). For the same sequence, the binding signal in the assay with ETS2 was 1.23 fold enrichment (6-mer frequency, TF over GST control); with SPDEF, 1.21 fold enrichment (6-mer frequency, TF over GST control); with ETV7, 1.2 fold enrichment (6-mer frequency, TF over GST control); with ELF5 it was 1.16 fold enrichment (6-mer frequency, TF over GST control); with ETV3 it was 1.18 fold enrichment (6-mer frequency, TF over GST control); with ETV6, 1.29 fold enrichment (6-mer frequency, TF over GST control).
